Screening data (PubChem)
Nrf2 activator: qHTS of Nrf2 Activators | 410,000 tested, 0.31% active | Potency, µM (titrated, usually from 46.1 µM), without a hit: at the highest dose activation, usual class: activators | AREc32 ARE-luciferase reporter (MCF7-derived line), luminescence, 24 h | AID 624171, 2012; also: % of control where 0% means no effect; nearly all actives have a fitted effect of over 65% in size
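Luciferase luminescence (Steady-Glo, 30 min at room temperature) served as the read-out of ARE activation in AREc32 cells treated with compounds for 24 hr at 37 deg C.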
Rango dissoc inh: qHTS Assay for Inhibitors of RanGTP induced Rango (Ran-regulated importin-beta cargo) - Importin beta complex dissociation | Potency, µM (doses to about 46.1 µM), inactives show at the highest dose activity change, negative = inhibition | AID 540253, 2011 | Snurportin-1 (Homo sapiens) + GTP-binding nuclear protein Ran (Homo sapiens) + Importin … | Biochemical FRET Rango-importin beta, RanGTP-induced dissociation | 340,000 tested, 0.071% active; calls by dose curve; also: % of control where 0% means no effect; nearly all actives have a fitted effect of over 45% in size
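Rango (0.1 uM)–importin beta (0.25 uM) complex; RanGTP-RCC1 trigger; 45 min RT; CFP/YFP FRET read.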
Nrf2 block: Nrf2 qHTS screen for inhibitors | 360,000 tested, 2.1% active | A549 ARE-Fluc reporter, luciferase luminescence, 18-24 h | Potency, µM (titrated, usually from 46 µM), for inactives: at the highest dose activity change, negative = inhibition, usual class: inhibitors | AID 504444, 2011; also: % is scaled to controls: 0 for no effect and ±100 for the full control effect; nearly all actives have a fitted effect of over 60% in size
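A549 ARE_Fluc cells, 5000/well, 5% FBS OPTI-MEM; compounds in dose-response, 18-24 h at 37 °C/5% CO2; CellTiter-Fluor viability read (Ex 405/Em 525), then BugLite luciferase luminescence = Nrf2 activity.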
Rango complex inh: qHTS Assay for Inhibitors of Rango (Ran-regulated importin-beta cargo) - Importin beta complex formation; Importin subunit beta-1 (Homo sapiens), Q14974; Rango CFP/YFP FRET sensor + importin beta, 45 min; Potency, µM (titrated, usually from 92.2 µM), inactives show at the top dose inhibition of complex formation; 340,000 tested, 0.031% active; calls by dose curve;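 also: 0% = DMSO wells and 100% = buffer wells lacking importin beta; nearly all actives have a fitted effect of over 15% in size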
Target sequence (Q14974 whole entry, looked up): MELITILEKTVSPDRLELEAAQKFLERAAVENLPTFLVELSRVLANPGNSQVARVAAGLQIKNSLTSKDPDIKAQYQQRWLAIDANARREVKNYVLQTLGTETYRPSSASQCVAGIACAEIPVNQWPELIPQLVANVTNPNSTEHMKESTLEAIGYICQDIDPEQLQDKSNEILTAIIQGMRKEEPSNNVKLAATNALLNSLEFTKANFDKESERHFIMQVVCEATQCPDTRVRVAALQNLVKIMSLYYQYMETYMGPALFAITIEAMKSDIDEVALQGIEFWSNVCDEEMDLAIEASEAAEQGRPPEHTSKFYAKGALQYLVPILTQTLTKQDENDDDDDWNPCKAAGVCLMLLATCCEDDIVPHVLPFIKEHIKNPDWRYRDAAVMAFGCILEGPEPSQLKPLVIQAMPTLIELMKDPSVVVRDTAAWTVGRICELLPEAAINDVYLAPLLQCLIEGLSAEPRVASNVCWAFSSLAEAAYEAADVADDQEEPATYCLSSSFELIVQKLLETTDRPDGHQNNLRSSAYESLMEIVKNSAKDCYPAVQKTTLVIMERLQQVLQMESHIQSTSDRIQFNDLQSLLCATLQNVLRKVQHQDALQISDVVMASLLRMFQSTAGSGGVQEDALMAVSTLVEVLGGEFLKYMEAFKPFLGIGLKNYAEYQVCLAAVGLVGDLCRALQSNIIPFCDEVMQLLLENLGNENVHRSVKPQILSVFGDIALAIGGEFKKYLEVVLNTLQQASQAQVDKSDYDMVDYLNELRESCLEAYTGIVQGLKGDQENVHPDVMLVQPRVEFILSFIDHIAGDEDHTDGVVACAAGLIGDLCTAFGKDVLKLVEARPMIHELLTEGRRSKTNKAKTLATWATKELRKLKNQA
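Inhibition scored from the CFP 486 nm/YFP 530 nm FRET ratio 45 min after adding 0.125 microM importin beta to 50 nM Rango biosensor preincubated 5 min with compound (room temperature, PBS with DTT, Tween-20, BSA). No-importin wells as positive control.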
A549 viability: Nrf2 qHTS screen for inhibitors: counterscreen for cytotoxicity; A549 ARE-Fluc cells, CellTiter-Fluor viability, 18-24 h; Potency, µM (titrated, usually from 46 µM), for the others: at the top dose activity change, negative = cytotoxicity, most hits filed as inhibitors; 390,000 tested, 0.16% active; also: % is scaled to controls: 0 for no effect and ±100 for the full control effect
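A549 ARE_Fluc cells in 5% FBS OPTI-MEM were exposed to compounds in concentration-response for 18-24 h at 37 deg C. Viability was read by CellTiter-Fluor fluorescence (Ex 405/Em 525) after 30 min, before the luciferase read.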
* = called active by the depositor; ? = inconclusive; . = no result given; ! = repeats disagree; [ ] = remark or other dose. Compounds with a hit are over-represented: about 2.3% of the library has one in this group of screens. Unless noted, calls follow the shape of the dose curve; as a rule, active = well fitted curve in the direction sought with a large enough effect; inconclusive = small, poorly fitted or top-dose-only effect, or another doubt; inactive = no such curve, though single readings can be large; an effect the other way counts as inactive or inconclusive. Potency is read from the fitted curve at half-maximal effect.

SMILES | Nrf2 activator | Rango dissoc inh | Nrf2 block | Rango complex inh | A549 viability
COc1ccc2nc3sc(C(=O)N4CCN(c5ccc(F)cc5)CC4)cc3cc2c1 | 0% | . | 5% | . | -2%
Cc1cc(C)c(-c2csc(NC(=O)/C=C/c3cccs3)n2)c(C)c1 | 3% | -6% | 23µM* | 0% | -16%
O=C(COc1ccc([N+](=O)[O-])cc1Cl)N1CCc2ccccc21 | 4% | -5% | 41% | -1% | 4%
O=S(=O)(Nc1nc2ccccc2nc1N1CCN(c2ccccc2)CC1)c1ccc(F)cc1 | -1% | -7% | 26µM* | ? | ?
CN1CCN(NC(=O)c2ccc(S(=O)(=O)N3CC4(C)CC3CC(C)(C)C4)cc2)CC1 (centres undefined) | 0% | -4% | -16% | 1% | 1%
CC(C)c1nnc(NC(=O)CCS(=O)(=O)c2nc(-c3cccs3)cc(C(F)(F)F)n2)s1 | -2% | -12% | 23µM* | 3% | ?
COCCCNC1=C(Cl)C(=O)c2ccccc2C1=O | -2% | -2% | 26µM* | 2% | -14%
CC1(C)c2[nH]c3ccccc3c2C[C@@H]2C(=O)N(Cc3ccccc3)C(=O)N21 | 5% | 21µM* | ? | ? | -1%
Clc1cc(Cl)cc(Nc2ncnc(-n3cccc3)n2)c1 | 2µM* | 4% | -11% | 0% | 2%
CCc1ccc(-c2nnn(CCC(=O)OC)n2)cc1 | -2% | 0% | 3.3µM* | -3% | 1%
C/C(=N\NC(=O)c1csc(C)c1C)c1ccco1 | 0% | -12% | ? | 3% | -5%
Cc1oc(-c2ccccc2Cl)nc1CSCC(=O)NC1CC1 | -1% | -3% | 0% | 8% | -14%
Cn1nnnc1Sc1ncnc2scc(-c3cccc([N+](=O)[O-])c3)c12 | . | . | -27% | . | 6%
O=c1cc(C(Cl)(Cl)Cl)oc2c1ccc1ccccc12 | 13µM* | -19% | 21µM* | -6% | ?
CCc1cccc(OCC(=O)Nc2ccc(C)c(S(=O)(=O)N3CCCCCC3)c2)c1 | 0% | -19% | ? | 0% | -6%
O=C(OC1CCCCC1=O)c1cc(Cl)ccc1[N+](=O)[O-] (centres undefined) | 5% | 21% | 11% | -1% | 0%
COc1ccccc1-c1cc(C(F)(F)F)nc(S(=O)(=O)CCCC(=O)Nc2ccccc2F)n1 | -7% | . | -6%[9.27 µM] | . | 0%
Cn1c(NCc2ccco2)nc2c1c(=O)n(Cc1ccc(Cl)cc1)c(=O)n2C | 18% | -19% | ? | 0% | 0%
CN(c1cccc(NC(=O)CN(c2ccc(F)cc2)S(C)(=O)=O)c1)S(C)(=O)=O | 0% | 13% | -22% | -5% | 6%
Cc1ccc(S(=O)(=O)Nc2ccc3nc(C)sc3c2)cc1 | 3% | -15% | 15µM* | 1% | -5%
CCOc1ccc(N(CC(=O)N2CCC(Cc3ccccc3)CC2)S(C)(=O)=O)cc1 | 0% | -16% | 26µM* | 3% | -7%
CC(C)(C)OC(=O)C[C@@H]1C/C=C\C[C@@H](CC(=O)N[C@@H](CO)Cc2ccccc2)C(=O)NCCOC1=O | 0% | 16% | -5% | -4% | 4%
Cc1ccc(N=Cc2c(C)[nH]n(-c3nc4ccccc4[nH]3)c2=O)cc1 | -1% | -1% | 21µM* | -2% | 7%
CCn1cc(C(=O)OCC(=O)OC2CC(C)CCC2C(C)C)c(=O)c2ccc(C)nc21 (centres undefined) | 0% | 8% | 21µM* | 3% | ?
CCOC(=O)c1ccc(N2C(=O)c3n[nH]c(C)c3C2c2ccc(OC)cc2OC)cc1 (centres undefined) | -2% | 0% | 18µM* | 16% | ?
SMILES | Nrf2 activator | Rango dissoc inh | Nrf2 block | Rango complex inh | A549 viability
CCc1nc2ccccc2c(C(=O)OCC(=O)Nc2cccc(S(=O)(=O)NC3=NCCCCC3)c2)c1C | -2% | 8% | 16µM* | 1% | -25%
CCOc1ccc(OCC)c(NC(=O)Cn2ncc3c4ccccc4n(Cc4ccccc4)c3c2=O)c1 | -1% | . | -3% | . | 10%
Cc1cnc2c3c(cc(Cl)c2c1)-c1ccccc1S(=O)(=O)N3 | . | . | 6.5µM* | . | 16µM*
Cc1ccc(NC(=O)c2ccc(=O)[nH]n2)cc1S(=O)(=O)Nc1ccccc1Cl | 0% | 26% | -4% | 0% | -2%
Cc1cc(C(=O)Nc2nnc(C(F)(F)F)s2)cs1 | 8.9µM* | 1% | 5% | ? | -6%
Cc1ccc(S(=O)(=O)c2c(N)n(Cc3ccco3)c3nc4ccccc4nc23)cc1 | 3% | ? | 18µM* | ? | .
CCOc1ccccc1NC(=O)Nc1ccsc1C(=O)OC | 13% | 1% | -7% | 0% | -1%
CC(C)OCCCNC1=C(Cl)C(=O)c2ccccc2C1=O | 26% | -9% | ? | 0% | -18%
Cc1ccc(C(=O)Nc2nc(-c3ccco3)c(-c3ccco3)s2)o1 | 1.3µM* | -23% | -7% | ? | -2%
Nc1nn(-c2ccccc2)c(N)c1N=Nc1ccc2c(c1)OCO2 | -1% | -14% | -10% | 1% | 15µM*
CCn1c(SCC(=O)N/N=C/c2ccc(C)o2)nnc1-c1ccc(C(C)(C)C)cc1 | 6% | -5% | -18% | 3% | -2%
O=C(NC1CCCC1)C(c1ccc(F)cc1)N(C(=O)c1csnn1)C1CC1 (centres undefined) | 0% | 10% | -16% | -1% | 2%
Cc1cc(C)cc(NC(=O)c2ccc(S(=O)(=O)NCc3cccnc3)cc2)c1 | 4% | 0% | -16% | 4% | 1%
CN1CCN(CCC(=O)N/N=C/c2cc3c(cc2[N+](=O)[O-])OCO3)CC1 | 0% | -1% | -3% | -1% | 1%
Cn1c(-c2ccccc2)cccc1=O | 1% | 21% | . | -3% | -1%
O=C(/C=C/c1ccc(Cl)cc1Cl)Nc1cccc(S(=O)(=O)NC2=NCCC2)c1 | 16% | 0% | ? | -1% | -7%
CCOC(=O)C1(CC)Oc2ccccc2C(c2ccc(OC)cc2)=C1C(=O)OC (centres undefined) | 6% | -2% | 9% | 1% | 9%
Clc1ccsc1-c1csc(-c2cccnc2)n1 | 2.2µM* | -1% | . | 1% | ?
O=C(O)CSc1c(-c2ccccc2)c2cc(Cl)ccc2[nH]c1=O | 0% | -8% | 7% | 5% | 10%
Fc1ccc2nncc(SCc3ccccc3Cl)c2c1 | 5.6µM* | 8% | 5% | 0% | 13%
CCOc1ccc2nc(COC(=O)c3ccncc3)c(C(=O)c3ccccc3)[n+]([O-])c2c1 | 2% | 1% | 10% | -1% | 0%
CC(C)c1cccc(C(C)C)c1NC(=O)CNCc1ccccc1F | -1% | 19% | 0% | 0% | 10%
